In the library only some 2.5% were active in any assay of this set; here they are far more common.
HSF1 inh – HSF1 inhibition; NIH3T3-HGL HSE-luciferase, MG132-induced, luminescence 8 h; stronger effect = lower value; activity change, negative = inhibition, % at 7.5 µM (by protocol); actives 0.77% (n = 300,000); AID 2098;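 active means more than half of replicate wells show activity change below -50%, luminescence cut by over half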;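 further: luciferase reports HSF-1 transcriptional activity via heat shock element; 0% = median of DMSO wells and -100% = zero luminescence signal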
GC-A act – GC-A (human) enzyme activation; P16066; HEK293 GC-A cells, cGMP TR-FRET, EC30 ANP; 0% at EC30 ANP, 100% saturating ANP; activation, % at 10 µM; actives 0.14% (n = 370,000); AID 1671463; in the data active means activation above about 40%
Target sequence (P16066 whole entry, looked up): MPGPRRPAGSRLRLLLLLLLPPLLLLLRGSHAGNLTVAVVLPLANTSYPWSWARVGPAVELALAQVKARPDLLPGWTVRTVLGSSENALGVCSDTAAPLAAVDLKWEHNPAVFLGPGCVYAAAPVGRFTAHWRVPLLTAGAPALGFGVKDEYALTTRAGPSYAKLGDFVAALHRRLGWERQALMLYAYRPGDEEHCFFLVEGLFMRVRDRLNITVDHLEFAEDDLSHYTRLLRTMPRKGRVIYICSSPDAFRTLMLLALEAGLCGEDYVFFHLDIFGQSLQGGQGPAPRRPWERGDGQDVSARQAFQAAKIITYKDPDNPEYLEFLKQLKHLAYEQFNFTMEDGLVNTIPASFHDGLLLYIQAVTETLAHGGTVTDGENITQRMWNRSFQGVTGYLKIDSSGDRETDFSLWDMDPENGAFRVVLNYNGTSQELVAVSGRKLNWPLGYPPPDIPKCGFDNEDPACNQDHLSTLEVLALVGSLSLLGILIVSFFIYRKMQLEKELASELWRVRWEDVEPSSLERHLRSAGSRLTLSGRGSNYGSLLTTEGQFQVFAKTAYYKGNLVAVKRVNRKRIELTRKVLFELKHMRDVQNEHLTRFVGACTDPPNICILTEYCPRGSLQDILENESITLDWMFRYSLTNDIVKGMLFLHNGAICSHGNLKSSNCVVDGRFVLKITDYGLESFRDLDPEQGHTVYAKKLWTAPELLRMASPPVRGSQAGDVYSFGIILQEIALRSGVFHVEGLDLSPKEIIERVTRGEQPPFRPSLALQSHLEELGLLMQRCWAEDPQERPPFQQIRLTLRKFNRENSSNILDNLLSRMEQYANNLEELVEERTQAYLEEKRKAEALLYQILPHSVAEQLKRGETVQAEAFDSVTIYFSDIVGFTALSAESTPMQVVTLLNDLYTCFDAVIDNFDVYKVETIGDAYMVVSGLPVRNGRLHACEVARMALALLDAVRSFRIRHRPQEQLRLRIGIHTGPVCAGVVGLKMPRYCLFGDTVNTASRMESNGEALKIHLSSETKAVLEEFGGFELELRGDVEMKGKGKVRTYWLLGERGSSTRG
DYRK1A inh – blocks rat Dyrk1A kinase activity; ADP-Glo luminescence, NFATc1 peptide; inhibition, % at 12.5 µM; actives 0.43% (n = 310,000); AID 504441; in the data active means inhibition above about 50%;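 further: plate controls were vehicle with enzyme for no effect and no enzyme for full effect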
GC-B act – GC-B (human) receptor activation; P20594; HEK293-GC-B cells, CNP EC30, cGMP TR-FRET; 0% at EC30 CNP, 100% saturating CNP; activation, % at 10 µM; actives 0.11% (n = 370,000); AID 1920062;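 active means activation at 10 µM reaching about 35% in either raw or pattern-adjusted values, limit read from the data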
HSF1 activator – increases HSF-1 driven luciferase reporter signal; actives 1.7% (n = 300,000); activation, % at 9 µM; AID 504408; NIH3T3-HGL HSF-1 luciferase reporter, MG132, 8 h; 100% = twice DMSO control signal;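 active means mean replicate activation of at least 50% with a set share of replicates each reaching 50%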;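 further: 0% = median of the neutral control wells and 100% = twice that signal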
aDG glyco act – alpha-DG glycosylation activation; activation, % at 10 µM; Pro5-aDG cells, alpha-DG glycosylation AlphaScreen (IIH6); 0% Pro5, 100% B10-LARGE cell signal; actives 0.22% (n = 360,000);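 active means activation of at least 8% versus controls, or a plate z-score of at least 8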;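 further: Pro5 are CHO cells carrying HIG-tagged alpha-DG that lacks glycosylation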
Active calls of the source: *; · = not tested or not shown.

SMILES	HSF1 inh	GC-A act	DYRK1A inh	GC-B act	HSF1 activator	aDG glyco act
O=S(=O)(Nc1nc2ccccc2nc1-[n+]1ccccc1)c1ccc(Cl)cc1	-1	1	-2	10	-4	0
CCCCCn1c(=O)[nH]c2cc(C(=O)NCCCN(C)Cc3ccccc3)ccc2c1=O	12	-8	8	-4	6	2
C/C(N)=C(/C#N)C(=O)CSc1nnc(Nc2cccc(C)c2)s1	30	-4	4	-4	56*	0
COc1ccc2c(c1)C=C(CN1CCC(CO)(CCc3ccccc3)CC1)CO2	-1	-1	5	0	0	0
C/C=C1\COC(C(=O)NCc2ccncc2)(C(F)(F)F)C=C1C=C1CCCCC1 (stereo unspecified)	31	-2	5	2	63*	0
O=C(CCNC(=O)c1ccc([N+](=O)[O-])cc1)NCCC1=CCCCC1	-2	-1	8	-5	-10	0
CCc1c(C)nc(SCc2cccnc2)[nH]c1=O	1	·	2	·	30	0
CC(/C=N/NC(=O)c1cc(-c2ccccc2)nc2ccccc12)=C\c1ccco1	19	-2	-1	0	55*	0
CCOC(=O)c1[nH]c2ccc(OC)cc2c1NS(=O)(=O)c1ccc(Cl)s1	-19	-24	8	-20	-27	0
NC(=S)c1ccc[n+]([O-])c1	·	3	·	3	·	0
O=C1CCCN1CCCNc1nc2c(S(=O)(=O)c3ccccc3)nnn2c2ccc(Cl)cc12	-5	36	-3	48*	-25	0
COc1ccc2c(CC(=O)Nc3nccs3)coc2c1	19	-4	·	1	72*	1
N#CCc1c(C#N)c(N)nc(N2CCN(S(=O)(=O)c3ccccc3)CC2)c1C#N	87	8	21	3	86*	0
COc1ccc(CCNC(=O)[C@H](CC(C)C)NC(=O)N2CCn3c2nc2ccccc23)cc1OC	27	2	-1	0	56*	0
CCC(=O)Nc1cccc2c1C(=O)N(C)C2=O	-9	-2	-3	0	-8	0
O=[N+]([O-])c1ccc(C2CN=C(Nc3ccccc3)S2)cc1 (stereo unspecified)	44	·	-1	·	65*	0
CCN1CC(CN(C)Cc2nc(COc3ccccc3)no2)CC1=O (stereo unspecified)	23	4	-3	4	55*	0
COc1ccc(C(=O)N=c2sc3c(C)ccc(OC)c3n2C)cc1OC	42	-2	9	-5	62*	0
CCC(C)c1ccc(OCc2ccc(C(=O)O)o2)cc1 (stereo unspecified)	-53*	3	4	3	-61	0
CCOC(=O)c1cn(CC)c2cc(N3CCSCC3)c(F)cc2c1=O	-1	1	1	-2	13	0
Cc1nn(-c2ccccc2)c(Cl)c1C(=O)N1CCN(C)CC1	3	1	-5	2	-1	0
COc1cc(/C=N/NC(=O)CN2CCCCC2)ccc1OCc1ccc(Br)cc1	46	1	-2	-3	79*	1
C/C(=N/NC(=O)c1ccoc1C)C12CC3CC(CC(C3)C1)C2	36	8	0	-1	59*	0
CCOc1ccc(S(=O)(=O)c2c[nH]c3ccccc3c2=O)cc1	6	-10	-2	-1	3	0
Cc1ccc(NC(=O)c2cccc(NC(=O)/C=C/c3ccco3)c2)cc1C	40	3	4	1	73*	0
SMILES	HSF1 inh	GC-A act	DYRK1A inh	GC-B act	HSF1 activator	aDG glyco act
Nc1nn(-c2cccc(F)n2)cc1-c1ccccc1	39	1	0	2	62*	0
COc1ccc(-c2cccc(-c3nc4ccc(Cl)cn4c3NC3CCCCC3)c2)cc1	·	43*	1	50*	·	0
CCN1/C(=C(\O)c2ccccc2)C(=O)c2ccccc2S1(=O)=O	-70*	2	-1	-3	-78	0
COc1cc(C(=O)N2CCSCC2)ccc1OC1CCN(C(C)=O)CC1	-55*	2	-3	-11	-66	0
O=C(c1cnn2c(C(F)(F)F)cc(-c3cccs3)nc12)N1CCN(Cc2ccccc2)CC1	-1	51*	0	46*	-8	-1
COc1ccc2occ(C(=O)c3cccs3)c2c1	36	-2	39	0	78*	0
COc1ccc(OC(=O)CCCN2C(=O)c3ccccc3C2=O)cc1	-9	-1	4	-4	7	0
CCCS(=O)(=O)N1CCC(C(=O)NCCc2ccc(C)cc2)CC1	1	1	-3	4	-3	0
CC(=O)NCc1ccc(-c2nc3ccccc3s2)cc1	9	7	1	-3	26	0
Cc1ccc(Oc2ccc(-c3nc(N)nc(N)n3)cc2)cc1	·	-1	47	-5	·	0
CC[C@@H](C)[C@H](NC(=O)OC(C)(C)C)c1nnc(S(=O)(=O)Cc2cc(C)ccc2C)o1	-66*	-1	3	-8	-65	0
NCCCC[C@@H]1NC(=O)c2cc([N+](=O)[O-])cc(I)c2SC[C@@H](C(N)=O)NC(=O)[C@H](CCC(N)=O)NC1=O	-3	5	4	7	-7	0
CN(C1=C(NC(=O)c2ccccc2)C(=O)c2ccccc2C1=O)C1CCS(=O)(=O)C1 (stereo unspecified)	26	-4	8	4	66*	5
Nc1nc(-c2ccccc2)nc2sc3c(c12)CCCC3	39	-6	-5	-9	85*	0
Cc1cccc(Cn2c(C)nc3ccc([N+](=O)[O-])cc3c2=O)c1	30	1	0	1	36	0
O=C(Nc1ccc([N+](=O)[O-])cc1)C1C(c2ccccc2)=C1c1ccccc1	165	-8	-3	-4	178*	0
O=C(NC(=S)Nc1ccc2c(c1)OCCO2)c1ccco1	17	6	13	2	33	0
C[C@@H](C(=O)Nc1ccc2c(c1)OCCO2)n1c(=O)[nH]c2ccccc2c1=O	-77*	4	0	-3	-81	0
S=c1[nH]cc(-c2ccccc2)n1-c1ccccc1Cl	15	-4	-1	-5	57*	0
C[C@H](NC(=O)Cc1cccc2ccccc12)C(=O)NCc1ccccc1	9	-2	0	-2	30	0
Cc1ccc(-c2nnc(SCC(=O)Nc3ccccc3F)o2)cc1	-54*	0	-17	0	-60	0
COc1ccc(-c2nc3ccccc3n2Cc2ccc(C)cc2)cc1	11	63*	-3	48*	34	1
COc1ccc(N(CC(=O)NC2CCCCC2)C(=O)c2ccc(C)s2)cc1OC	20	-3	-2	-3	71*	0
COc1ccc2c(c1)nc(CN1CCN(CCO)CC1)n2C	-4	-1	·	-3	-10	0
COC(=O)c1c(C)[nH]c(C(=O)/C=C/c2ccccc2F)c1C	27	1	-1	-6	66*	0
